Measured values taken from PubChem BioAssay (NCATS).
Results filed as inconclusive are left out. The source made the active and inactive calls. Calls follow the shape of the dose curve; as a rule, active = well fitted cell-killing curve with a large enough effect; inconclusive = small, poorly fitted or top-dose-only effect, or effect the other way; inactive = flat fitted curve, though single readings scatter.

How the values were obtained:
Assay in all cases: Primary qHTS to identify gynecologic anti-cancer compounds using libraries of approved drugs and bioactive compounds (AID 1345084); also: nearly all actives have a fitted effect of over 55% in size
CASKI = settings: Gynecologic cancer cell panel viability, ATPlite luminescence, 48 h; series mostly up to 57.5 µM
Procedure, shortened: (§1)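 Measured: luminescence after ATPlite addition (15 min, RT). Exposure: 48 h, 37 C, 5% CO2.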

Es-2 = settings: Gynecologic cancer cell panel viability, ATPlite luminescence, 48 h; series mostly up to 57.5 µM
Procedure, shortened: as §1

HeLa = settings: Gynecologic cancer cell panel viability, ATPlite luminescence, 48 h; series mostly up to 57.5 µM
Procedure, shortened: as §1

Hek293T = settings: Gynecologic cancer cell panel viability, ATPlite luminescence, 48 h, control line for the selectivity index; series mostly up to 57.5 µM
Procedure, shortened: as §1

JEG-3 = settings: Gynecologic cancer cell panel viability, ATPlite luminescence, 48 h; series mostly up to 57.5 µM
Procedure, shortened: as §1

OV90 = settings: Gynecologic cancer cell panel viability, ATPlite luminescence, 48 h; series mostly up to 57.5 µM
Procedure, shortened: as §1

PA-1 = settings: Gynecologic cancer cell panel viability, ATPlite luminescence, 48 h; series mostly up to 57.5 µM
Procedure, shortened: as §1

SKOV3 = settings: Gynecologic cancer cell panel viability, ATPlite luminescence, 48 h; series mostly up to 57.5 µM
Procedure, shortened: as §1

Tov-21-G = settings: Gynecologic cancer cell panel viability, ATPlite luminescence, 48 h; series mostly up to 57.5 µM
Procedure, shortened: as §1

CAOV3 = settings: Gynecologic cancer cell panel viability, ATPlite luminescence, 48 h; series mostly up to 57.5 µM
Procedure, shortened: as §1
% is scaled to controls: 0 for no effect and ±100 for the full control effect; potency is read from the fitted curve at half-maximal effect.

Cc1ccc(N(CC2=NCCN2)c2cccc(O)c2)cc1
inactive: Potency (CASKI) | Potency (Es-2) | Potency (HeLa) | Potency (Hek293T) | Potency (JEG-3) | Potency (OV90) | Potency (PA-1) | Potency (SKOV3) | Potency (Tov-21-G)

c1ccc([C@H]2CN3CCSC3=N2)cc1
inactive: Potency (CASKI) | Potency (Es-2) | Potency (HeLa) | Potency (Hek293T) | Potency (JEG-3) | Potency (OV90) | Potency (PA-1) | Potency (SKOV3) | Potency (Tov-21-G)

CCCCNc1cc(C(=O)O)cc(S(N)(=O)=O)c1Oc1ccccc1
inactive: Potency (CAOV3) | Potency (CASKI) | Potency (Es-2) | Potency (HeLa) | Potency (JEG-3) | Potency (OV90) | Potency (PA-1) | Potency (SKOV3) | Potency (Tov-21-G)

CNCc1ccc(-c2[nH]c3cc(F)cc4c3c2CCNC4=O)cc1
inactive: Potency (CASKI) | Potency (Es-2) | Potency (HeLa) | Potency (Hek293T) | Potency (JEG-3) | Potency (OV90) | Potency (PA-1) | Potency (SKOV3) | Potency (Tov-21-G)

Clc1ccc(Nc2nnc(Cc3ccncc3)c3ccccc23)cc1
inactive: Potency (CASKI) | Potency (Es-2) | Potency (HeLa) | Potency (Hek293T) | Potency (JEG-3) | Potency (OV90) | Potency (PA-1) | Potency (SKOV3) | Potency (Tov-21-G)

Cc1ccc(-n2nc(C(C)(C)C)cc2NC(=O)Nc2ccc(OCCN3CCOCC3)c3ccccc23)cc1
inactive: Potency (CASKI) | Potency (Es-2) | Potency (HeLa) | Potency (Hek293T) | Potency (JEG-3) | Potency (OV90) | Potency (PA-1) | Potency (SKOV3) | Potency (Tov-21-G)

CC(C)(Sc1ccc(CCN(CCCCC2CCCCC2)C(=O)NC2CCCCC2)cc1)C(=O)O
inactive: Potency (CASKI) | Potency (Es-2) | Potency (HeLa) | Potency (Hek293T) | Potency (JEG-3) | Potency (OV90) | Potency (PA-1) | Potency (SKOV3) | Potency (Tov-21-G)

CC[C@H](Nc1ncnc2nc[nH]c12)c1nc2cccc(F)c2c(=O)n1-c1ccccc1
inactive: activity change, negative = cytotoxicity (CAOV3) -6.79% [at 11.6 µM] | activity change, negative = cytotoxicity (CASKI) -22.6% [at 11.6 µM] | activity change, negative = cytotoxicity (Es-2) -27.1% [at 11.6 µM] | activity change, negative = cytotoxicity (HeLa) -8.83% [at 11.6 µM] | activity change, negative = cytotoxicity (Hek293T) -17.7% [at 11.6 µM] | activity change, negative = cytotoxicity (JEG-3) -10.7% [at 11.6 µM] | activity change, negative = cytotoxicity (OV90) -4.59% [at 11.6 µM] | activity change, negative = cytotoxicity (PA-1) 0.976% [at 11.6 µM] | activity change, negative = cytotoxicity (Tov-21-G) -9.1% [at 11.6 µM]

CC1(C)Cc2c(-c3ccccc3)c(-c3ccc(Cl)cc3)c(CC(=O)O)n2C1
inactive: Potency (CAOV3) | Potency (CASKI) | Potency (Es-2) | Potency (HeLa) | Potency (JEG-3) | Potency (OV90) | Potency (PA-1) | Potency (SKOV3)

CS(=O)(=O)c1cccc(CNc2nc(Nc3ccc4c(c3)CCC(=O)N4)ncc2C(F)(F)F)c1
inactive: Potency (CAOV3) | Potency (CASKI) | Potency (Es-2) | Potency (Hek293T) | Potency (OV90)

Nc1nc2ccc(OC(F)(F)F)cc2s1
inactive: Potency (CAOV3) | Potency (CASKI) | Potency (Es-2) | Potency (JEG-3) | Potency (OV90) | Potency (SKOV3)

C[C@@H]1CN(Cc2ccc(F)cc2)[C@@H](C)CN1C(=O)c1cc2c(C(=O)C(=O)N(C)C)cn(C)c2cc1Cl
inactive: Potency (CASKI) | Potency (Es-2) | Potency (HeLa) | Potency (Hek293T) | Potency (JEG-3) | Potency (OV90) | Potency (PA-1) | Potency (SKOV3) | Potency (Tov-21-G)

O=c1[nH]cnc2[nH]ncc12
inactive: Potency (CAOV3) | Potency (CASKI) | Potency (Es-2) | Potency (HeLa) | Potency (JEG-3) | Potency (OV90) | Potency (PA-1) | Potency (SKOV3) | Potency (Tov-21-G)

NNCCc1ccccc1
inactive: Potency (CASKI) | Potency (Es-2) | Potency (HeLa) | Potency (Hek293T) | Potency (JEG-3) | Potency (OV90) | Potency (PA-1) | Potency (SKOV3) | Potency (Tov-21-G)

CCCC(CCC)C(=O)O
inactive: Potency (CAOV3) | Potency (CASKI) | Potency (Es-2) | Potency (HeLa) | Potency (Hek293T) | Potency (JEG-3) | Potency (OV90) | Potency (PA-1) | Potency (Tov-21-G)

C1COC(NC(C2CC2)C2CC2)=N1
inactive: Potency (CASKI) | Potency (Es-2) | Potency (HeLa) | Potency (Hek293T) | Potency (JEG-3) | Potency (OV90) | Potency (PA-1) | Potency (SKOV3) | Potency (Tov-21-G)

Oc1ccc(C2CNCCc3c2cc(O)c(O)c3Cl)cc1 (stereo not drawn)
inactive: Potency (CASKI) | Potency (Es-2) | Potency (HeLa) | Potency (Hek293T) | Potency (JEG-3) | Potency (OV90) | Potency (PA-1) | Potency (SKOV3) | Potency (Tov-21-G)

COc1ccc2nc(S(=O)Cc3ncc(C)c(OC)c3C)[nH]c2c1 (stereo not drawn)
inactive: Potency (CASKI) | Potency (Es-2) | Potency (HeLa) | Potency (Hek293T) | Potency (JEG-3) | Potency (OV90) | Potency (PA-1) | Potency (SKOV3) | Potency (Tov-21-G)

C#Cc1cccc(Nc2ncnc3cc(OCCOC)c(OCCOC)cc23)c1
inactive: Potency (CASKI) | Potency (Es-2) | Potency (HeLa) | Potency (Hek293T) | Potency (JEG-3) | Potency (OV90) | Potency (PA-1)
active: Potency (SKOV3) 10 µM

CN(C(=O)c1ccc(F)cc1C(F)(F)F)C1CCN(c2nnc(-c3ccnn3C)c3ccccc23)CC1
inactive: Potency (CASKI) | Potency (Es-2) | Potency (HeLa) | Potency (Hek293T) | Potency (JEG-3) | Potency (OV90) | Potency (PA-1) | Potency (SKOV3) | Potency (Tov-21-G)

C[C@H](NC(=O)Cc1cc(F)cc(F)c1)C(=O)N[C@@H]1C(=O)N(C)c2ccccc2-c2ccccc21
inactive: Potency (CASKI) | Potency (Es-2) | Potency (HeLa) | Potency (Hek293T) | Potency (JEG-3) | Potency (OV90) | Potency (PA-1) | Potency (SKOV3) | Potency (Tov-21-G)

O=NN(CCCl)C(=O)NCCCl
inactive: Potency (CAOV3) | Potency (CASKI) | Potency (Es-2) | Potency (HeLa) | Potency (JEG-3) | Potency (OV90) | Potency (PA-1) | Potency (SKOV3) | Potency (Tov-21-G)

CC1(C)CNc2cc(NC(=O)c3cccnc3NCc3ccncc3)ccc21
inactive: Potency (CAOV3) | Potency (CASKI) | Potency (Es-2) | Potency (HeLa) | Potency (Hek293T) | Potency (JEG-3) | Potency (PA-1) | Potency (SKOV3) | Potency (Tov-21-G)
